Reference: PubChem BioAssay AID1159580 (chemical genetic matrix, 2015)
Among all 5,500 compounds or so, about 2,000 (36%) were called active. Not shown: some 18% with an inconclusive outcome. Cut-off read from the data, not from the text of the source: active = normalized growth mostly below about 0.91 (no sharp cut-off); inconclusive = no clear call, values can overlap the other calls; inactive = mostly above about 0.92. This is one part of the list.

Assay: chemical genetic growth profiling, strain panel (AID 1159580);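 note: tested at 20 µM; growth read once vehicle control cultures reached saturation at 30 °C; 1 = growth at the plate median or of vehicle wells; lower values mean less growth of the strain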
Conditions: growth OD

Measured: normalized growth

COc1c(O)cc2c(c1O)[C@H]1O[C@H](CO)[C@@H](O)[C@H](O)[C@@H]1OC2=O
inactive: S. cerevisiae deletion strains, locus YKL009W, strain mrt4, active compounds read low 1.01 | S. cerevisiae deletion strains, locus YKL068W, active compounds read low 1.01 | S. cerevisiae deletion strains, locus YKL085W, strain MDH1 (second series), active compounds read low 1 | S. cerevisiae deletion strains, locus YKL085W, strain MDH1, active compounds read low 1 | S. cerevisiae deletion strains, locus YKL160W, strain elf1, active compounds read low 1.03 | S. cerevisiae deletion strains, locus YKL190W, strain CNB1, active compounds read low 0.975 | S. cerevisiae deletion strains, locus YKR001C, strain vps1, active compounds read low 1.01 | S. cerevisiae deletion strains, locus YKR026C, strain gcn3, active compounds read low 1.01 | S. cerevisiae deletion strains, locus YKR091W, strain srl3, active compounds read low 1.02 | S. cerevisiae deletion strains, locus YLL001W, strain dnm1, active compounds read low 1.03 | S. cerevisiae deletion strains, locus YLL026W, active compounds read low 1.01 | S. cerevisiae deletion strains, locus YLL041C, strain sdh2, active compounds read low 1.02 | S. cerevisiae deletion strains, locus YLR027C, strain aat2, active compounds read low 1.02 | S. cerevisiae deletion strains, locus YLR039C, strain RIC1, active compounds read low 1.04 | S. cerevisiae deletion strains, locus YLR058C, strain SHM2, active compounds read low 0.986 | S. cerevisiae deletion strains, locus YLR102C, strain apc9, active compounds read low 1 | S. cerevisiae deletion strains, locus YLR113W, strain HOG1, active compounds read low 0.985 | S. cerevisiae deletion strains, locus YLR221C, strain rsa3, active compounds read low 1.02 | S. cerevisiae deletion strains, locus YLR258W, strain gsy2, active compounds read low 1.04 | S. cerevisiae deletion strains, locus YLR262C, strain YPT6 (second series), active compounds read low 1.06 | S. cerevisiae deletion strains, locus YLR262C, strain YPT6, active compounds read low 1.07 | S. cerevisiae deletion strains, locus YLR268W, strain sec22, active compounds read low 1.01 | S. cerevisiae deletion strains, locus YLR320W, strain mms22, active compounds read low 1.05 | S. cerevisiae deletion strains, locus YLR330W, strain CHS5, active compounds read low 1.01 | S. cerevisiae deletion strains, locus YLR342W, strain FKS1 (second series), active compounds read low 0.902 | S. cerevisiae deletion strains, locus YLR342W, strain FKS1, active compounds read low 1.02 | S. cerevisiae deletion strains, locus YLR357W, strain rsc2, active compounds read low 1.01 | S. cerevisiae deletion strains, locus YLR370C, strain arc18, active compounds read low 1.02 | S. cerevisiae deletion strains, locus YLR371W, strain rom2, active compounds read low 1.01 | S. cerevisiae deletion strains, locus YLR384C, strain iki3, active compounds read low 1.01 | S. cerevisiae deletion strains, locus YLR418C, strain cdc73, active compounds read low 1.02 | S. cerevisiae deletion strains, locus YML016C, strain PPZ1, active compounds read low 1 | S. cerevisiae deletion strains, locus YML032C, strain rad52, active compounds read low 0.999 | S. cerevisiae deletion strains, locus YML120C, strain ndi1, active compounds read low 1.03 | S. cerevisiae deletion strains, locus YML124C, strain tub3, active compounds read low 1.01 | S. cerevisiae deletion strains, locus YMR058W, strain fet3, active compounds read low 1.01 | S. cerevisiae deletion strains, locus YMR078C, strain ctf18, active compounds read low 1.01 | S. cerevisiae deletion strains, locus YMR125W, strain sto1, active compounds read low 1.02 | S. cerevisiae deletion strains, locus YMR129W, active compounds read low 1.02 | S. cerevisiae deletion strains, locus YMR205C, strain PFK2, active compounds read low 1.03 | S. cerevisiae deletion strains, locus YMR223W, strain ubp8, active compounds read low 0.993 | S. cerevisiae deletion strains, locus YMR231W, strain pep5, active compounds read low 1.02 | S. cerevisiae deletion strains, locus YMR263W, strain SAP30, active compounds read low 0.993 | S. cerevisiae deletion strains, locus YMR307W, strain GAS1, active compounds read low 0.828 | S. cerevisiae deletion strains, locus YNL067W, strain RPL9B, active compounds read low 0.97 | S. cerevisiae deletion strains, locus YNL071W, strain lat1, active compounds read low 1.03 | S. cerevisiae deletion strains, locus YNL128W, strain TEP1, active compounds read low 1.01 | S. cerevisiae deletion strains, locus YNL153C, strain GIM3, active compounds read low 0.999 | S. cerevisiae deletion strains, locus YNL183C, strain NPR1, active compounds read low 0.933 | S. cerevisiae deletion strains, locus YNL209W, strain ssb2, active compounds read low 1.02 | S. cerevisiae deletion strains, locus YNL233W, strain BNI4, active compounds read low 0.939 | S. cerevisiae deletion strains, locus YNL248C, strain rpa49, active compounds read low 1.01 | S. cerevisiae deletion strains, locus YNL250W, strain rad50, active compounds read low 1.02 | S. cerevisiae deletion strains, locus YNL271C, strain bni1, active compounds read low 1.02 | S. cerevisiae deletion strains, locus YNL298W, strain CLA4, active compounds read low 1.02 | S. cerevisiae deletion strains, locus YNL307C, strain MCK1, active compounds read low 1.01 | S. cerevisiae deletion strains, locus YNL322C, strain KRE1 (second series), active compounds read low 1.02 | S. cerevisiae deletion strains, locus YNR049C, strain mso1, active compounds read low 1.02 | S. cerevisiae deletion strains, locus YNR052C, strain pop2, active compounds read low 0.998 | S. cerevisiae deletion strains, locus YOL006C, strain TOP1, active compounds read low 0.973 | S. cerevisiae deletion strains, locus YOL012C, strain htz1 0.964 | S. cerevisiae deletion strains, locus YOL147C, strain pex11, active compounds read low 1 | S. cerevisiae deletion strains, locus YOR001W, strain rrp6, active compounds read low 1.01 | S. cerevisiae deletion strains, locus YOR061W, strain CKA2, active compounds read low 0.995 | S. cerevisiae deletion strains, locus YOR069W, strain VPS5, active compounds read low 0.985 | S. cerevisiae deletion strains, locus YOR070C, strain gyp1, active compounds read low 1.01 | S. cerevisiae deletion strains, locus YOR080W, strain dia2, active compounds read low 1.02 | S. cerevisiae deletion strains, locus YOR083W, strain WHI5, active compounds read low 1.03 | S. cerevisiae deletion strains, locus YOR106W, strain vam3, active compounds read low 1.02 | S. cerevisiae deletion strains, locus YOR136W, strain idh2, active compounds read low 1.02 | S. cerevisiae deletion strains, locus YOR144C, strain elg1, active compounds read low 1.01 | S. cerevisiae deletion strains, locus YOR184W, strain ser1, active compounds read low 1.02 | S. cerevisiae deletion strains, locus YOR231W, strain MKK1, active compounds read low 0.961 | S. cerevisiae deletion strains, locus YOR265W, strain rbl2, active compounds read low 1.02 | S. cerevisiae deletion strains, locus YOR270C, strain vph1, active compounds read low 1.06 | S. cerevisiae deletion strains, locus YOR290C, strain snf2, active compounds read low 0.992 | S. cerevisiae deletion strains, locus YOR316C, strain cot1, active compounds read low 1.01 | S. cerevisiae deletion strains, locus YPL051W, strain arl3, active compounds read low 1.01 | S. cerevisiae deletion strains, locus YPL055C, strain LGE1, active compounds read low 0.967 | S. cerevisiae deletion strains, locus YPL078C, strain atp4, active compounds read low 1.03 | S. cerevisiae deletion strains, locus YPL106C, strain sse1, active compounds read low 1.02 | S. cerevisiae deletion strains, locus YPL240C, strain hsp82, active compounds read low 1.02 | S. cerevisiae deletion strains, locus YPL241C, strain CIN2, active compounds read low 0.991 | S. cerevisiae deletion strains, locus YPL256C, strain CLN2, active compounds read low 0.935 | S. cerevisiae deletion strains, locus YPR119W, strain clb2, active compounds read low 1.01 | S. cerevisiae deletion strains, locus YPR141C, strain kar3, active compounds read low 1.01 | S. cerevisiae deletion strains, locus YPR163C, strain tif3, active compounds read low 1 | S. cerevisiae deletion strains, locus YPR167C, strain met16, active compounds read low 1.02 | S. cerevisiae deletion strains, strain wtn01, active compounds read low 1.01 | S. cerevisiae strains, strain wild type, active compounds read low 0.957
